# Compound activity as filed in PubChem BioAssay.
# IMPase inh = cell-permeable inhibitors of inositol monophosphatase (IMPase). P97697. CHO-M1 cells, IP1 accumulation, HTRF TR-FRET ratio. inhibition (IP1 accumulation), % at 46.1 µM. 120,000 tested, under 10 active. AID 901; active means well fitted curve in the direction sought with a large enough effect in the signal ratio, not every such curve was filed as active; inconclusive means small, poorly fitted or top-dose-only effect, or a change in a side signal; inactive means no such curve, though single readings can be large or run the other way; the % refers to the signal ratio;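 further: cells stimulated with carbachol in lithium chloride buffer; higher means more IMPase inhibition seen as more IP1 and lower FRET ratio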
#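 CHO-M1 cells (CHO stably expressing M1 receptor), compound up to 46 uM final, stimulated with carbachol (50 uM as added) in buffer with 50mM LiCl, pH 7.4, 30 min at 37C. Cytosolic IP1 read by TR-FRET; AC50 from Hill fits.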
# ALOX12 inhib = blocks human 12-lipoxygenase activity. P18054. purified 12-hLO, xylenol orange hydroperoxide absorbance. Potency, µM (titrated, usually from 57.1 µM), usual class: inhibitors. hit rate 0.12% among 150,000; further: nearly all actives have a fitted effect of over 55% in size
# Target sequence (P18054 whole entry, looked up): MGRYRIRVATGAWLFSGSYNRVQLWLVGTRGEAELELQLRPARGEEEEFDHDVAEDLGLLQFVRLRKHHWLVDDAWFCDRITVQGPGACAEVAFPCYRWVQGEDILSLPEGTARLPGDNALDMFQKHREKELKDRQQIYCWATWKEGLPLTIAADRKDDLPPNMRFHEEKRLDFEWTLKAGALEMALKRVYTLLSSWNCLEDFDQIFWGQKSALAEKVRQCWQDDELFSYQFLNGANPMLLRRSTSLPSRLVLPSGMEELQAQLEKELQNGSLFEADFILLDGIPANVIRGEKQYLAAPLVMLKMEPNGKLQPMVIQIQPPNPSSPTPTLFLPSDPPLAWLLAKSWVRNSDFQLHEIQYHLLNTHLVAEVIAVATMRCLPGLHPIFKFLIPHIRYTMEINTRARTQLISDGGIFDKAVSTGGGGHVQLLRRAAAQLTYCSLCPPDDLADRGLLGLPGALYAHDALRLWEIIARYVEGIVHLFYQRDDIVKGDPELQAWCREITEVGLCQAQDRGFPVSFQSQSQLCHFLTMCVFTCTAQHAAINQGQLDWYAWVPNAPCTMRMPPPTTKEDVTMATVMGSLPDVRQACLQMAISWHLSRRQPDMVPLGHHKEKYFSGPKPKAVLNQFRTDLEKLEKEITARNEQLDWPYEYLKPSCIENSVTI
#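 Purified human 12hLO (150 nM final) was preincubated with compounds for 15 min at room temperature in 25 mM Hepes pH 7.0, 0.01% Triton X-100, then reacted with 40 uM arachidonic acid for 30 min. Hydroperoxide was detected with ferrous iron/xylenol orange.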
# ALDH1A1 inh = inhibitors of human aldehyde dehydrogenase 1A1; P00352; hit rate 7.3% among 220,000; Potency, µM (series often up to 75.3 µM), usual class: inhibitors; Purified ALDH1A1, NADH fluorescence, propionaldehyde substrate; active means well fitted inhibition curve with a large enough effect, not every such curve was filed as active; inconclusive means small, poorly fitted or top-dose-only effect, or another doubt; inactive means no such curve, though single readings can be large or run the other way
# NPSR antag = blocks cAMP signaling of the human neuropeptide S receptor | Q6W5P4 | AID 1461 | CHO-NPSR cells, cAMP TR-FRET, antagonist mode | hit rate 1% among 220,000 | Potency, µM (highest dose often 38.3 µM), hits mostly inhibitors; further: nearly all actives have a fitted effect of over 50% in size
# IMPase Li cell = membrane-permeable IMPase blocker, potentiated with lithium; Potency, µM (highest dose often 59.4 µM), most hits filed as inhibitors; CHO-M1 cells, IP1 TR-FRET (IP-One), carbachol + lithium; hit rate 0.35% among 210,000;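 further: IP1 builds up when IMPase is blocked and the TR-FRET signal falls; nearly all actives have a fitted effect of over 50% in size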
#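 Concentration–response in CHO-M1 cells, lithium-potentiated; 30 min at 37C. IP1 detected by competitive TR-FRET after 10 min lysis at RT. Hill-fitted AC50.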
# HPGD inh = blocks human HPGD enzyme activity; hit rate 4.3% among 150,000; P15428; purified HPGD, NADH fluorescence kinetic, PGE2 substrate; Potency, µM, most hits filed as inhibitors; active means well fitted inhibition curve with a large enough effect, not every such curve was filed as active; inconclusive means small, poorly fitted or top-dose-only effect, or another doubt; inactive means no such curve, though single readings can be large or run the other way
#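 NADH formation kinetics: reaction with 30 uM PGE2 and 1 mM NAD+ (final), 20 nM enzyme, Tris-HCl pH 8 with Tween 20, after 15 min compound preincubation at room temperature. Fluorescence change, last versus first of five reads.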
# A number is an active result; - = inactive; ? = inconclusive; . = no result shown; [ ] = remark or other dose. The list is not random: actives were taken first. Their share in the collection is about 8.9%. Unless noted, the call rests on the fitted dose curve; in most records, active means well fitted curve in the direction sought with a large enough effect; inconclusive means small, poorly fitted or top-dose-only effect, or another doubt; inactive means no such curve, though single readings can be large; an effect the other way counts as inactive or inconclusive.
SMILES,IMPase inh,ALOX12 inhib,ALDH1A1 inh,NPSR antag,IMPase Li cell,HPGD inh
CCOc1cc(/C=N/NC(=O)C(=O)NCc2cccnc2)ccc1O,.,.,-,-,-,.
O=C(Cn1ncc(N2CCOCC2)c(Cl)c1=O)c1ccc(Cl)cc1,.,.,-,-,-,.
Cc1ccc(C(=O)NC2CCCCCC2)o1,-,-,-,-,-,25.1µM
O=C(Oc1ccccc1)c1ccc(NC(=O)c2ccco2)cc1,.,-,17.8µM,-,-,12.6µM
O=C(Oc1ccccc1)n1c(=O)oc2ccc(Cl)cc21,.,-,-,.,.,-
COc1ccccc1NC(=O)CSc1nnnn1-c1ccc(C)cc1,?,-,-,-,-,-
CC(=O)NC(Cc1c[nH]c2ccccc12)C(=O)Nc1ccc2c(c1)OCO2 (stereo unspecified),-,-,-,-,-,-
CCCOC(=O)c1c(NC(=O)C2CCCO2)sc(C(=O)OC)c1C (stereo unspecified),.,-,2µM,-,-,10µM
O=C(O)c1ccccc1SCc1nc2ccccn2c1Br,.,.,-,-,-,.
CCN(CC)C(=S)NC(=O)Cc1ccccc1,.,.,-,-,-,.
COc1ccc(C=C2C(=O)OC(C)(C)OC2=O)cc1OC,.,.,.,-,.,.
COc1ccc(CNC(=O)c2cc(-n3cnnc3)ccc2Cl)cc1,-,-,-,-,-,-
Cc1c(NC2=C(Cl)C(=O)N(c3ccccc3)C2=O)c(=O)n(-c2ccccc2)n1C,-,-,?,-,-,-
Cc1cc(OCC(C)C)ccc1/C(O)=C1/C(=O)C(=O)N(Cc2cccnc2)C1c1ccncc1 (stereo unspecified),?,-,?,?,4.5µM,-
COc1ccccc1C(=O)N/C(=C\c1ccccc1)C(=O)NC(C)C(=O)O (stereo unspecified),.,.,-,-,-,.
COC(=O)C/C=C/[C@@H](C)[C@H](O)c1ccccc1Br,.,.,-,.,-,-
Cc1ccc(NC(=O)NCCN2C(=O)C3C4C=CC(C4)C3C2=O)cc1 (stereo unspecified),-,-,10µM,-,-,-
Cc1cccc(C(=O)c2c(N)sc3c2CCCC3)c1,-,-,?,-,.,.
Cc1ccc2nc3ccc(N4CCCCCCC4)nn3c(=O)c2c1,-,-,10µM,?,-,-
CCOc1ccc2nc(NC(=S)N(C)C)sc2c1,-,-,25µM,?,-,14µM
O=C(CCN1CCCCC1)c1csc2ccccc12,.,-[11.4 µM],0.14µM,.,-,-
NC(=O)C1CCN(C2CC(=O)N(c3ccc(F)c(Cl)c3)C2=O)CC1 (stereo unspecified),-,-,25µM,-,-,-
CCc1sc(/C=C(/C#N)C(N)=S)cc1[N+](=O)[O-],.,.,2.2µM,-,-,.
CCCCn1c(SCC(=O)c2ccc(OC)cc2OC)nc2cc(S(N)(=O)=O)ccc21,-,-,7.08µM,-,-,-
CSC1=C(C#N)C(c2sccc2C)CC(=O)N1 (stereo unspecified),.,.,10µM,-,-,.
SMILES,IMPase inh,ALOX12 inhib,ALDH1A1 inh,NPSR antag,IMPase Li cell,HPGD inh
CC(=O)NC(=S)Nc1sc2c(c1C#N)CCCCC2,-,-,1.4µM,-,.,.
COCCN1C(=O)C(=O)/C(=C(/O)c2ccc(OC(C)C)cc2)C1c1cccnc1 (stereo unspecified),-,-,-,?,10µM,-
O=C(Nc1ccccc1)Nc1ccc(F)c([N+](=O)[O-])c1,.,-,-,-,-,-
Cc1ccc(NC(=O)Cn2cccc2)cc1,.,.,-,-,-,.
Cc1cc(NC(=O)CSc2nnnn2Cc2ccccc2)no1,?,-,32µM,-,-,-
COc1cc2c(=O)n(Cc3ccco3)c(=O)n(CC(=O)c3cccc(Br)c3)c2cc1OC,-,-,1.1µM,-,?,-
Cc1nn(-c2ccccc2)c(C)c1C(=O)OCC(N)=O,.,.,-,-,-,.
CCc1cc2c(=O)n(Cc3ccccc3)c(SC3CCOC3=O)nc2s1 (stereo unspecified),.,.,2.82µM,-,-,.
Cc1c(C(=O)O)sc2ncnc(N3CCCCC3C)c12 (stereo unspecified),?,-,-,-,5.62µM,17.8µM
